# Measured values: PubChem BioAssay (NCATS)
# Results filed as inconclusive are left out. Where a call stands in place of a potency, no number is given. Activity calls are given as the source filed them. Unless noted, calls follow the shape of the dose curve; as a rule, active = well fitted curve in the direction sought with a large enough effect; inconclusive = small, poorly fitted or top-dose-only effect, or another doubt; inactive = no such curve, though single readings can be large; an effect the other way counts as inactive or inconclusive.
# Columns and labels:
# [1] = molecular target: Catechol O-methyltransferase (Homo sapiens) (UniProt P21964); test: Confirmatory Screen for Target Class Profiling of Small Molecule Inhibitors of Methyltransferases (AID 1745852); details: MTase-Glo luminescence, SAH detection, recombinant enzyme; measured here: COMT max response; stronger effect = lower value
# Chain of Catechol O-methyltransferase (Homo sapiens) (P21964 whole entry, looked up): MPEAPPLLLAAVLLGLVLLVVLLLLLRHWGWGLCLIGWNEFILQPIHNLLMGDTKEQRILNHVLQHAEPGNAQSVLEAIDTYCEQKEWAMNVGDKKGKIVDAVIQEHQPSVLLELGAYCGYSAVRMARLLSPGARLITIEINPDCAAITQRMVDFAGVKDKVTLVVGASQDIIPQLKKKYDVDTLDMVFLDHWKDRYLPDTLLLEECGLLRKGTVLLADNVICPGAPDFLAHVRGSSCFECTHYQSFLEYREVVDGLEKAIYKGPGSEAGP
# [2] = molecular target: Guanidinoacetate N-methyltransferase (Homo sapiens) (UniProt Q14353); test: as above; details: activity change, negative = inhibition: at 57.3 µM (top of the series) unless noted
# [3] = molecular target: Nicotinamide N-methyltransferase (Homo sapiens) (UniProt P40261); test: as above; details: MTase-Glo luminescence, SAH detection, recombinant enzyme; measured here: NNMT max response; stronger effect = lower value
# Chain of Nicotinamide N-methyltransferase (Homo sapiens) (P40261 whole entry, looked up): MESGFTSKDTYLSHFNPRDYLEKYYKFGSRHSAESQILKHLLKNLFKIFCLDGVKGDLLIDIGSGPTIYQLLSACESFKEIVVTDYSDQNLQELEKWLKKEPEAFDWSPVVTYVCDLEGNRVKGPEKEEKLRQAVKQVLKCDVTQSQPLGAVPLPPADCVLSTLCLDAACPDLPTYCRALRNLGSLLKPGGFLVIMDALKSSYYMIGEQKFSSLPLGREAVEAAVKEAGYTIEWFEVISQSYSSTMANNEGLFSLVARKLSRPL
# [4] = molecular target: Phenylethanolamine N-methyltransferase (Homo sapiens) (UniProt P11086); test: as above; details: MTase-Glo luminescence, SAH detection, recombinant enzyme; measured here: PNMT max response; stronger effect = lower value
# Chain of Phenylethanolamine N-methyltransferase (Homo sapiens) (P11086 whole entry, looked up): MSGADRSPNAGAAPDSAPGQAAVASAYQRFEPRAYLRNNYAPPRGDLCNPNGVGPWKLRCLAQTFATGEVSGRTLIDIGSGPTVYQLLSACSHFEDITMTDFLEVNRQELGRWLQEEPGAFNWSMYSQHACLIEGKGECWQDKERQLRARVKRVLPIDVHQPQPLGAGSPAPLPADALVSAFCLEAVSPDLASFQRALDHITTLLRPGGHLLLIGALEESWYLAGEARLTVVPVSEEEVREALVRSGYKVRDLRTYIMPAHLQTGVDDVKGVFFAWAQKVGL
# C33A = test: Primary qHTS to identify gynecologic anti-cancer compounds using libraries of approved drugs and bioactive compounds (AID 1345084); details: Gynecologic cancer cell panel viability, ATPlite luminescence, 48 h; series mostly up to 57.5 µM; also: nearly all actives have a fitted effect of over 55% in size; also: potency is read from the fitted curve at half-maximal effect
# In short: (§1)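 Measured: luminescence after ATPlite addition (15 min, RT). Exposure: 48 h, 37 C, 5% CO2.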
# [5] = system: Zika virus NS2B-NS3 protease (unlinked complex); test: Primary screen GU Rhodamine qHTS for Zika virus inhibitors: Unlinked NS2B-NS3 protease assay (AID 1347159); also: nearly all actives have a fitted effect of over 60% in size
# In short: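 Percent inhibition came from the 15-min rise in Rhodamine110 fluorescence (1.5 microM substrate, ~15% conversion), normalized to no-inhibitor and no-enzyme wells and Hill-fitted. Unlinked protease, 25 nM, pH 8.0 Tris buffer; compounds up to 114 microM, 15-min preincubation.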
# [6] = molecular target: Cytochrome P450 2D6 (Homo sapiens) (UniProt P10635); test: Cytochrome P450 family 2 subfamily D member 6 (CYP2D6) small molecule antagonists: luciferase biochemical (cell-free) qHTS assay (AID 1645840; active = well fitted curve in the direction sought with a large enough effect in the repeat runs; an effect the other way counts as inactive or inconclusive)
# Chain of Cytochrome P450 2D6 (Homo sapiens) (P10635 whole entry, looked up): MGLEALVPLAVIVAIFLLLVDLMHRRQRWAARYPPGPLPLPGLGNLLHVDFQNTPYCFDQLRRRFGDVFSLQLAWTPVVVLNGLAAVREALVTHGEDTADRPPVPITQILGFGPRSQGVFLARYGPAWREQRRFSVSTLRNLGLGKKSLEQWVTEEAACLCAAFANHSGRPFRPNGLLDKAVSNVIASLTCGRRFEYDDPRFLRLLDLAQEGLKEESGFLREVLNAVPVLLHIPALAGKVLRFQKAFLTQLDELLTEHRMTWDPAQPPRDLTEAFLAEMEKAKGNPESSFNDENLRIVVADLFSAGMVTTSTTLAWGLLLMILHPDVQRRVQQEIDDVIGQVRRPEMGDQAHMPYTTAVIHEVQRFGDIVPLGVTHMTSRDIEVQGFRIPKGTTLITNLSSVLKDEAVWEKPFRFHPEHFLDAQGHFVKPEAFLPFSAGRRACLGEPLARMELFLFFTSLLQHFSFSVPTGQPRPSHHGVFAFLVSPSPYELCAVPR
# In short: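 P450-Glo CYP2D6 system: proluciferin substrate converted by enzyme to luciferin, read by luminescence proportional to activity. Enzyme-substrate mix with compound 10 min at room temperature, then NADPH regeneration 1 h before detection reagent.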
# CASKI = test: Primary qHTS to identify gynecologic anti-cancer compounds using libraries of approved drugs and bioactive compounds (AID 1345084); details: Gynecologic cancer cell panel viability, ATPlite luminescence, 48 h; series mostly up to 57.5 µM; also: nearly all actives have a fitted effect of over 55% in size; also: potency is read from the fitted curve at half-maximal effect
# In short: as §1
# Tov-21-G = test: as above; details: Gynecologic cancer cell panel viability, ATPlite luminescence, 48 h; series mostly up to 57.5 µM
# In short: as §1
# [7] = molecular target: Luciferin 4-monooxygenase (Photinus pyralis) (UniProt P08659); test: Biochemical firefly luciferase enzyme assay for NPC (AID 624030);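 also: purified P. pyralis luciferase at 10 nM with luciferin and ATP substrate; nearly all actives have a fitted effect of over 70% in size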
# Chain of Luciferin 4-monooxygenase (Photinus pyralis) (P08659 whole entry, looked up): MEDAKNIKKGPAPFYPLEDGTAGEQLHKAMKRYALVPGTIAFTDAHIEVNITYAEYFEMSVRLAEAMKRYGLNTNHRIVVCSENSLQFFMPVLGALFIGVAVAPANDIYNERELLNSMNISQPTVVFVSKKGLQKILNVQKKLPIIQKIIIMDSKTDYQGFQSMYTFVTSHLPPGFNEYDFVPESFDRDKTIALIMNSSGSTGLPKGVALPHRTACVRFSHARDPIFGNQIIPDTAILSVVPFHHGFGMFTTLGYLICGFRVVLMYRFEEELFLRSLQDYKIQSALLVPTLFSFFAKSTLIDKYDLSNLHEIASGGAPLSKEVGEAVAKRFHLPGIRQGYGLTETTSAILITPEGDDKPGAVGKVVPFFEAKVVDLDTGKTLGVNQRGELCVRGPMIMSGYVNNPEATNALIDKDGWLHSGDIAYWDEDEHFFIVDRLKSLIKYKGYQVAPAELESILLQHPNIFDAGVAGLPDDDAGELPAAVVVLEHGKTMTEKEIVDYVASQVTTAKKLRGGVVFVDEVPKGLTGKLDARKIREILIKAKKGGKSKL
# In short: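 Direct inhibition of firefly luciferase enzyme (10 nM final, 50 mM Tris Acetate) assessed by luminescence within 5 minutes. Percent activity scaled between DMSO and PTC124 positive control, with concentration-effect curves classified by fit quality and response.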
# [8] = qHTS Assay for Identifying Gametocytocidal Compounds (AID 743244);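 also: actives lower the fluorescent signal which means gametocytes are killed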; details: P. falciparum 3D7 stage III-V gametocytes, alamarBlue, 72 h; max response: stronger effect = lower value
# In short: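 Using 20,000 stage III–V 3D7 gametocytes per well, compounds were incubated 72 h under 37 °C/5% CO2. Viability was then assessed by 24 h alamarBlue reduction, measured fluorometrically at 525/598 nm.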
# astro = test: Drug repurposing screens with cells derived from glioblastoma tumor samples (AID 1345199); details: viability, ATP luminescence, 48 h; series mostly up to 45.9 µM; also: nearly all actives have a fitted effect of over 40% in size
# In short: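 Primary testing used CD133+ neurospheres from four GBM patients, seven concentrations, 48 h exposure and ATP-based viability; confirmation added three slower-growing patient lines.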
# PA-1 = test: Primary qHTS to identify gynecologic anti-cancer compounds using libraries of approved drugs and bioactive compounds (AID 1345084); details: Gynecologic cancer cell panel viability, ATPlite luminescence, 48 h; series mostly up to 57.5 µM; also: nearly all actives have a fitted effect of over 55% in size; also: potency is read from the fitted curve at half-maximal effect
# In short: as §1
# [9] = system: Zika virus NS2B-NS3 protease; test: Primary screen GU AMC qHTS for Zika virus inhibitors (AID 1347154); also: nearly all actives have a fitted effect of over 70% in size
# In short: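 Fluorogenic AMC-substrate cleavage by noncovalent NS2B-NS3 protease complex (25 nM, pH 8.0 Tris buffer with Tween 20) followed for 15 minutes at room temperature (~20% conversion). Percent inhibition from ex340/em450 signal change, fitted by 4-parameter Hill equation.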
# [10] = Primary qHTS for small molecule stabilizers of the endoplasmic reticulum resident proteome: Secreted ER Calcium Modulated Protein (SERCaMP) assay (AID 1508630)
# In short: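 The SH-SY5Y reporter protocol was run at 3 concentrations up to 38.3 uM (primary) or 11 concentrations (follow-up): 16 h compound, 100 nM thapsigargin for 4 h, then extracellular luciferase luminescence.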
# [11] = molecular target: Cytochrome P450 2C9 (Homo sapiens) (UniProt P11712); test: Cytochrome P450 family 2 subfamily C member 9 (CYP2C9) small molecule antagonists: luciferase biochemical (cell-free) qHTS assay (AID 1645842; active = well fitted curve in the direction sought with a large enough effect in the repeat runs; an effect the other way counts as inactive or inconclusive; also: nearly all actives have a fitted effect of over 55% in size; also: potency is read from the fitted curve at half-maximal effect)
# Chain of Cytochrome P450 2C9 (Homo sapiens) (P11712 whole entry, looked up): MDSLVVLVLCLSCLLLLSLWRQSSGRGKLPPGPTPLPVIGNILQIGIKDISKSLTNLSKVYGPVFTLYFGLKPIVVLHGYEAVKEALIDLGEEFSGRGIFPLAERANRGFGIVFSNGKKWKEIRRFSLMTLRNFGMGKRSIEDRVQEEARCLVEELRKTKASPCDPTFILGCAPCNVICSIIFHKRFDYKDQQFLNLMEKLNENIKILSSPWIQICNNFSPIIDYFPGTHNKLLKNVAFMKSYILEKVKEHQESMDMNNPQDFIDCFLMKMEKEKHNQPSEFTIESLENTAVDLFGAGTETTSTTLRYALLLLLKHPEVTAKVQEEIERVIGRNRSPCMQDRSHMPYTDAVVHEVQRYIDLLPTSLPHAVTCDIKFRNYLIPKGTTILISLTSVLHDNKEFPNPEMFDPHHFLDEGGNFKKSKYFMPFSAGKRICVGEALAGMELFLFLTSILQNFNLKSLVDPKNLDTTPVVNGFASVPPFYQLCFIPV
# In short: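 P450-Glo CYP2C9 system: proluciferin substrate with enzyme in mix containing 0.4% BSA, 10 min at room temperature, then NADPH regeneration solution added and incubated 1 h at 37C. Detection reagent stopped reaction; luminescence read after 20 min as RLU.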
# [12] = qHTS to identify inhibitors of the type 1 interferon - major histocompatibility complex class I in skeletal muscle: primary screen against the NCATS Mechanism Interrogation Plate v5.0 (MIPE) Libary (AID 1347411); also: potency is read from the fitted curve at half-maximal effect; nearly all actives have a fitted effect of over 65% in size
# In short: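 HLA-B HiBit myoblasts, dexamethasone-free medium + 4 ng/ml IFN-b, 24 h compound, 11-pt 1:3 from 46 uM final. Readout: Nano-Glo HiBiT lytic luminescence after 10 min lysis, RT.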
# SKOV3 = test: Primary qHTS to identify gynecologic anti-cancer compounds using libraries of approved drugs and bioactive compounds (AID 1345084); details: Gynecologic cancer cell panel viability, ATPlite luminescence, 48 h; series mostly up to 57.5 µM; also: nearly all actives have a fitted effect of over 55% in size; also: potency is read from the fitted curve at half-maximal effect
# In short: as §1
# CAOV3 = test: as above; details: Gynecologic cancer cell panel viability, ATPlite luminescence, 48 h; series mostly up to 57.5 µM
# In short: as §1
structure (smiles),measurement,setting,value
COc1cc2nc(N3CCN(C)CC3)nc(NC3CCN(Cc4ccccc4)CC3)c2cc1OC,activity,[1],-1.25%
same,"activity change, negative = inhibition",[2],9.72%
same,activity,[3],-9.04%
same,activity,[4],0.903%
same,Potency,C33A,inactive
COc1ccc(NC(=O)N2CCc3c2ccc2ccccc32)cc1N1CCN(C)CC1,Potency,[5],inactive
same,Potency,[6],19 µM (active)
same,Potency,CASKI,inactive
same,Potency,Tov-21-G,inactive
CN(CC(=O)N1CCOCC1)Cc1c(Cl)cccc1NC(=O)c1ccccc1,Potency,[7],inactive
same,max response,[8],-0.892% (inactive)
same,Potency,astro,inactive
NC(=Nc1ccc(CCNCc2cccc(Cl)c2)cc1)c1cccs1,Potency,[5],inactive
same,Potency,[6],0.477 µM (active)
same,Potency,PA-1,inactive
same,Potency,Tov-21-G,inactive
Clc1ccccc1CNCC1CCC(CNCc2ccccc2Cl)CC1 (configuration not stated),Potency,[9],inactive
same,Potency,[5],inactive
same,Potency,[10],inactive
same,Potency,[11],inactive
same,Potency,C33A,inactive
same,Potency,CASKI,inactive
same,Potency,Tov-21-G,inactive
C=CC(=O)Nc1cccc(Nc2nc(Nc3ccc(Oc4ccnc(C(=O)NC)c4)cc3)ncc2F)c1,Potency,[5],inactive
same,Potency,[12],18.6 µM (active)
same,activity,[1],-5.97%
same,"activity change, negative = inhibition",[2],-5.15%
same,activity,[3],-53.4%
same,activity,[4],-10.6%
same,Potency,C33A,inactive
same,Potency,CASKI,inactive
C=C1C(=O)O[C@@H]2C[C@@H](C)[C@]34C[C@]5(C(=O)O[C@H]6CC(C)=C([C@H](C)CCCO)[C@H](OC(=O)C(C)CC)[C@H]65)[C@@H](C(C)=C3C[C@@H]12)[C@H]4OC(C)=O (some centres not stated),Potency,[5],inactive
same,Potency,C33A,inactive
same,Potency,CASKI,inactive
same,Potency,SKOV3,inactive
OC(CNCCc1c[nH]c2ccccc12)Cn1c2ccccc2c2ccccc21 (configuration not stated),Potency,[6],0.268 µM (active)
same,Potency,[11],0.952 µM (active)
same,Potency,PA-1,inactive
same,Potency,Tov-21-G,inactive
O=C(C1=CCN2c3c(cccc31)OC[C@H]2CN1CCOCC1)c1cccc2ccccc12,Potency,[5],inactive
same,Potency,CASKI,inactive
COc1ccccc1-c1c[nH]c2ncc(-c3cncc(C(=O)N(C)C)c3)cc12,Potency,[5],inactive
same,Potency,[11],3.38 µM (active)
same,Potency,C33A,inactive
same,Potency,CASKI,inactive
same,Potency,PA-1,31.6 µM (active)
CC(=O)Nc1nc2c(Oc3cc(-c4ccc(C(F)(F)F)cc4)ncn3)cccc2s1,Potency,[11],10.7 µM (active)
same,Potency,C33A,inactive
same,Potency,Tov-21-G,22.4 µM (active)
CCOP(=O)(Cc1ccc(C(=O)Nc2ccc(Br)cc2C#N)cc1)OCC,Potency,CAOV3,inactive
same,Potency,CASKI,inactive
same,Potency,PA-1,inactive
same,Potency,Tov-21-G,inactive
Fc1ccc(C2CCNC[C@H]2COc2ccc3c(c2)OCO3)cc1 (some centres not stated),Potency,[5],inactive
same,Potency,PA-1,inactive
CC[C@]1(O)C[C@H]2CN(CCC3C(=Nc4ccccc43)[C@@](C(=O)OC)(c3cc4c(cc3OC)N(C)[C@H]3[C@@](O)(C(N)=O)[C@H](O)[C@]5(CC)C=CCN6CC[C@]43[C@@H]65)C2)C1 (some centres not stated),Potency,CAOV3,inactive
same,Potency,CASKI,0.199 µM (active)
same,Potency,PA-1,0.1 µM (active)
same,Potency,Tov-21-G,0.316 µM (active)
CCN1CCC[C@@H]1CNC(=O)c1ccc2c(c1)NC(=O)/C(=C/c1ccccc1F)S2,Potency,[5],inactive
same,Potency,[11],12 µM (active)
same,activity,[1],-24.5%
same,"activity change, negative = inhibition",[2],-8.4%
same,activity,[3],-32%
same,activity,[4],-20.2%
same,Potency,C33A,inactive
same,Potency,Tov-21-G,inactive
C[C@@H]1CCNC(=O)c2cc3ccc(C(=O)Nc4nc5ccccc5n4CCCN(C)C)cc3n21,Potency,[5],inactive
same,Potency,[11],inactive
same,Potency,CAOV3,25.1 µM (active)
same,Potency,PA-1,inactive
C=C1C(=O)O[C@H]2[C@H]1[C@@H](OC(=O)/C(C)=C\C)C[C@]1(C)O[C@@H]1[C@H]1O[C@H]1C(=C)[C@H]2O,Potency,[5],inactive
same,Potency,PA-1,12.6 µM (active)
COC1CC(=O)C23C(=O)NC(CC(C)C)C2C(C)C(C)=CC3/C=C(\C)CCC(O)C1O (configuration not stated),Potency,[5],inactive
same,Potency,CASKI,inactive
same,Potency,SKOV3,inactive
same,Potency,Tov-21-G,inactive
